± gives the standard deviation of the averaged measurements.
What was measured:
Assay in all cases: promoter activity interaction Z-score (Lux/OD deviation from empty-vector control); higher = stronger promoter induction by the compound
[1] = system: E. coli BW25113 acrABp lux reporter
Outline: (§1)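 E. coli BW25113 (wild type or marA, soxS or rob deletion) carrying low-copy luxCDABE promoter reporters grew in 40 µl LB Lennox in 384-well plates at 37°C. Each compound was tested at four 1:2 dilutions in biological duplicates. OD600 and luminescence were read every 30 min for 12 h. Areas were taken over 0–8 h (wild type) or 1–9 h (mutants), and wells below 10% of median growth area were removed. The score is the Z-transformed residual of growth-normalised luminescence fitted against the empty-vector control.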

[2] = system: E. coli BW25113 marRABp lux reporter
Outline: as §1

[3] = system: E. coli BW25113 micFp lux reporter
Outline: as §1

[4] = system: E. coli BW25113 ompFp lux reporter
Outline: as §1

[5] = system: E. coli BW25113 robp lux reporter
Outline: as §1

[6] = system: E. coli BW25113 soxSp lux reporter
Outline: as §1

[7] = system: E. coli BW25113 tolCp lux reporter
Outline: as §1

[8] = 24.6 µg/ml, genetic background: wild type
[9] = 24.6 µg/ml, genetic background: ΔmarA
[10] = 24.6 µg/ml, genetic background: Δrob
[11] = 24.6 µg/ml, genetic background: ΔsoxS
[12] = 49.3 µg/ml, genetic background: wild type
[13] = 49.3 µg/ml, genetic background: ΔmarA
[14] = 49.3 µg/ml, genetic background: Δrob
[15] = 49.3 µg/ml, genetic background: ΔsoxS
[16] = 98.6 µg/ml, genetic background: wild type
[17] = 98.6 µg/ml, genetic background: ΔmarA
[18] = 98.6 µg/ml, genetic background: Δrob
[19] = 98.6 µg/ml, genetic background: ΔsoxS
[20] = 197.1 µg/ml, genetic background: wild type
[21] = 0.011 µg/ml, genetic background: wild type
[22] = 0.011 µg/ml, genetic background: ΔmarA
[23] = 0.011 µg/ml, genetic background: Δrob
[24] = 0.011 µg/ml, genetic background: ΔsoxS
[25] = 0.022 µg/ml, genetic background: wild type
[26] = 0.022 µg/ml, genetic background: ΔmarA
[27] = 0.022 µg/ml, genetic background: Δrob
[28] = 0.022 µg/ml, genetic background: ΔsoxS
[29] = 0.044 µg/ml, genetic background: wild type
[30] = 0.044 µg/ml, genetic background: ΔsoxS

SMILES: CC[n+]1c(-c2ccccc2)c2cc(N)ccc2c2ccc(N)cc21 [Ethidiumbromide]
- promoter activity interaction Z-score [1, 8]: 0.326 ± 0.22
- promoter activity interaction Z-score [1, 9]: 0.524 ± 0.7
- promoter activity interaction Z-score [1, 10]: 0.354 ± 0.098
- promoter activity interaction Z-score [1, 11]: -0.0764 ± 0.31
- promoter activity interaction Z-score [1, 12]: 0.808 ± 0.11
- promoter activity interaction Z-score [1, 13]: 1.18 ± 0.92
- promoter activity interaction Z-score [1, 14]: 0.756 ± 0.029
- promoter activity interaction Z-score [1, 15]: 0.5305 ± 0.0051
- promoter activity interaction Z-score [1, 16]: 1.2 ± 0.53
- promoter activity interaction Z-score [1, 17]: 0.599 ± 1.3
- promoter activity interaction Z-score [1, 18]: 0.819 ± 0.29
- promoter activity interaction Z-score [1, 19]: 0.475 ± 0.05
- promoter activity interaction Z-score [2, 8]: 0.958 ± 0.21
- promoter activity interaction Z-score [2, 9]: 0.99 ± 0.055
- promoter activity interaction Z-score [2, 10]: 0.804 ± 0.17
- promoter activity interaction Z-score [2, 11]: 0.684 ± 0.19
- promoter activity interaction Z-score [2, 12]: 1.32 ± 0.076
- promoter activity interaction Z-score [2, 13]: 1.56 ± 0.57
- promoter activity interaction Z-score [2, 14]: 1.1 ± 0.13
- promoter activity interaction Z-score [2, 15]: 1.368 ± 0.0038
- promoter activity interaction Z-score [2, 16]: 1.6 ± 0.43
- promoter activity interaction Z-score [2, 17]: 1.57 ± 0.26
- promoter activity interaction Z-score [2, 18]: 1.07 ± 0.073
- promoter activity interaction Z-score [2, 19]: 1.15 ± 0.091
- promoter activity interaction Z-score [3, 8]: 0.89 ± 0.25
- promoter activity interaction Z-score [3, 9]: 0.0467 ± 0.069
- promoter activity interaction Z-score [3, 10]: 0.437 ± 0.23
- promoter activity interaction Z-score [3, 11]: 0.0133 ± 0.038
- promoter activity interaction Z-score [3, 12]: 1.09 ± 0.86
- promoter activity interaction Z-score [3, 13]: 0.0126 ± 0.13
- promoter activity interaction Z-score [3, 14]: 0.436 ± 0.016
- promoter activity interaction Z-score [3, 15]: 0.338 ± 0.11
- promoter activity interaction Z-score [3, 16]: 0.763 ± 1.3
- promoter activity interaction Z-score [3, 17]: -0.124 ± 0.015
- promoter activity interaction Z-score [3, 18]: 0.377 ± 0.036
- promoter activity interaction Z-score [3, 19]: -0.366 ± 0.13
- promoter activity interaction Z-score [3, 20]: 1.24
- promoter activity interaction Z-score [4, 8]: 0.291 ± 0.39
- promoter activity interaction Z-score [4, 9]: 0.262 ± 0.15
- promoter activity interaction Z-score [4, 10]: 0.428 ± 0.57
- promoter activity interaction Z-score [4, 11]: -0.386 ± 0.08
- promoter activity interaction Z-score [4, 12]: 0.79 ± 0.52
- promoter activity interaction Z-score [4, 13]: 0.776 ± 0.33
- promoter activity interaction Z-score [4, 14]: 0.612 ± 0.19
- promoter activity interaction Z-score [4, 15]: 0.772 ± 0.8
- promoter activity interaction Z-score [4, 16]: 0.327 ± 1.1
- promoter activity interaction Z-score [4, 17]: 0.808 ± 0.52
- promoter activity interaction Z-score [4, 18]: -0.58 ± 0.54
- promoter activity interaction Z-score [4, 19]: -0.257 ± 0.67
- promoter activity interaction Z-score [5, 8]: 0.277 ± 0.67
- promoter activity interaction Z-score [5, 9]: 0.595 ± 0.36
- promoter activity interaction Z-score [5, 10]: 0.758 ± 0.77
- promoter activity interaction Z-score [5, 11]: 1.25 ± 1.1
- promoter activity interaction Z-score [5, 12]: -0.152 ± 0.42
- promoter activity interaction Z-score [5, 13]: 1.37 ± 0.033
- promoter activity interaction Z-score [5, 14]: -0.413 ± 0.32
- promoter activity interaction Z-score [5, 15]: 0.804 ± 0.45
- promoter activity interaction Z-score [5, 16]: -0.356 ± 0.7
- promoter activity interaction Z-score [5, 17]: -0.204 ± 0.19
- promoter activity interaction Z-score [5, 18]: -1.46 ± 0.089
- promoter activity interaction Z-score [5, 19]: -0.959 ± 1.1
- promoter activity interaction Z-score [6, 8]: 0.555 ± 0.028
- promoter activity interaction Z-score [6, 9]: 0.911 ± 0.17
- promoter activity interaction Z-score [6, 10]: 0.717 ± 0.25
- promoter activity interaction Z-score [6, 11]: 1.38 ± 0.36
- promoter activity interaction Z-score [6, 12]: 1.31 ± 0.084
- promoter activity interaction Z-score [6, 13]: 1.5169 ± 0.00016
- promoter activity interaction Z-score [6, 14]: 1.38 ± 0.24
- promoter activity interaction Z-score [6, 15]: 2.47 ± 0.14
- promoter activity interaction Z-score [6, 16]: 1.8 ± 0.019
- promoter activity interaction Z-score [6, 17]: 2.07 ± 0.081
- promoter activity interaction Z-score [6, 18]: 2.14 ± 0.22
- promoter activity interaction Z-score [6, 19]: 3.77 ± 0.59
- promoter activity interaction Z-score [6, 20]: 0.127 ± 0.036
- promoter activity interaction Z-score [7, 8]: -0.0407 ± 0.73
- promoter activity interaction Z-score [7, 9]: 0.142 ± 0.75
- promoter activity interaction Z-score [7, 10]: -0.711 ± 0.15
- promoter activity interaction Z-score [7, 11]: 0.75 ± 0.61
- promoter activity interaction Z-score [7, 12]: 0.059 ± 0.45
- promoter activity interaction Z-score [7, 13]: 0.836 ± 0.52
- promoter activity interaction Z-score [7, 14]: -0.973 ± 1
- promoter activity interaction Z-score [7, 15]: 0.167 ± 0.58
- promoter activity interaction Z-score [7, 16]: 0.025 ± 1.1
- promoter activity interaction Z-score [7, 17]: -0.192 ± 0.57
- promoter activity interaction Z-score [7, 18]: -0.394 ± 0.42
- promoter activity interaction Z-score [7, 19]: 0.815 ± 0.81
- promoter activity interaction Z-score [7, 20]: -0.153 ± 0.69
- promoter activity interaction Z-score ([7]; 197.1 µg/ml, genetic background: ΔsoxS): -1.48 ± 0.4

SMILES: COc1c(N2C[C@@H]3CCCN[C@@H]3C2)c(F)cc2c(=O)c(C(=O)O)cn(C3CC3)c12 [Moxifloxacin]
- promoter activity interaction Z-score [1, 21]: 0.0749 ± 0.025
- promoter activity interaction Z-score [1, 22]: -0.567 ± 0.78
- promoter activity interaction Z-score [1, 23]: 0.0419 ± 0.7
- promoter activity interaction Z-score [1, 24]: 0.247 ± 0.25
- promoter activity interaction Z-score [1, 25]: 0.793 ± 0.42
- promoter activity interaction Z-score [1, 26]: 1.07 ± 0.44
- promoter activity interaction Z-score [1, 27]: 0.898 ± 1.1
- promoter activity interaction Z-score [1, 28]: 0.353 ± 0.12
- promoter activity interaction Z-score [1, 29]: 3.94
- promoter activity interaction Z-score [1, 30]: 2.12 ± 1.1
- promoter activity interaction Z-score [2, 21]: 0.044 ± 0.089
- promoter activity interaction Z-score [2, 22]: 0.14 ± 0.15
- promoter activity interaction Z-score [2, 23]: -0.0981 ± 0.19
- promoter activity interaction Z-score [2, 24]: 0.00173 ± 0.15
- promoter activity interaction Z-score [2, 25]: 0.5 ± 0.56
- promoter activity interaction Z-score [2, 26]: 1.62 ± 0.86
- promoter activity interaction Z-score [2, 27]: 0.689 ± 0.17
- promoter activity interaction Z-score [2, 28]: 0.0296 ± 0.046
- promoter activity interaction Z-score [2, 29]: 4.34 ± 1.7
- promoter activity interaction Z-score [2, 30]: 2.52 ± 1.1
- promoter activity interaction Z-score [3, 21]: -0.2 ± 0.019
- promoter activity interaction Z-score [3, 22]: 0.154 ± 0.019
- promoter activity interaction Z-score [3, 23]: 0.0249 ± 0.077
- promoter activity interaction Z-score [3, 24]: -0.0364 ± 0.073
- promoter activity interaction Z-score [3, 25]: -0.17 ± 0.072
- promoter activity interaction Z-score [3, 26]: 0.371 ± 0.036
- promoter activity interaction Z-score [3, 27]: 0.129 ± 0.04
- promoter activity interaction Z-score [3, 28]: 0.0515 ± 0.087
- promoter activity interaction Z-score [3, 29]: -0.648 ± 0.45
- promoter activity interaction Z-score [3, 30]: -0.721 ± 0.42
- promoter activity interaction Z-score [4, 21]: 0.138 ± 0.022
- promoter activity interaction Z-score [4, 22]: -0.0717 ± 0.18
- promoter activity interaction Z-score [4, 23]: 0.0886 ± 0.25
- promoter activity interaction Z-score [4, 24]: 0.123 ± 0.17
- promoter activity interaction Z-score [4, 25]: 0.271 ± 0.48
- promoter activity interaction Z-score [4, 26]: 0.695 ± 0.25
- promoter activity interaction Z-score [4, 27]: 0.555 ± 0.53
- promoter activity interaction Z-score [4, 28]: 0.184 ± 0.35
- promoter activity interaction Z-score [4, 29]: -0.0419 ± 2.9
- promoter activity interaction Z-score [5, 21]: 1.08 ± 0.33
- promoter activity interaction Z-score [5, 22]: 0.716 ± 0.13
- promoter activity interaction Z-score [5, 23]: 0.563 ± 0.16
- promoter activity interaction Z-score [5, 24]: 0.0805 ± 0.38
- promoter activity interaction Z-score [5, 25]: 0.311 ± 0.14
- promoter activity interaction Z-score [5, 26]: 0.295 ± 0.073
- promoter activity interaction Z-score [5, 27]: 0.251 ± 0.47
- promoter activity interaction Z-score [5, 28]: 0.687 ± 0.83
- promoter activity interaction Z-score [5, 29]: -1.23 ± 0.75
- promoter activity interaction Z-score [5, 30]: 1.18 ± 0.81
- promoter activity interaction Z-score [6, 21]: 0.023 ± 0.037
- promoter activity interaction Z-score [6, 22]: -0.096 ± 0.089
- promoter activity interaction Z-score [6, 23]: 0.0641 ± 0.18
- promoter activity interaction Z-score [6, 24]: 0.135 ± 0.027
- promoter activity interaction Z-score [6, 25]: 0.0383 ± 0.078
- promoter activity interaction Z-score [6, 26]: -0.0462 ± 0.065
- promoter activity interaction Z-score [6, 27]: -0.139 ± 0.043
- promoter activity interaction Z-score [6, 28]: 0.616 ± 0.023
- promoter activity interaction Z-score [6, 29]: 0.204 ± 0.017
- promoter activity interaction Z-score [6, 30]: 2.34 ± 1.4
- promoter activity interaction Z-score [7, 21]: 0.549 ± 0.068
- promoter activity interaction Z-score [7, 22]: -0.242 ± 0.2
- promoter activity interaction Z-score [7, 23]: -0.0406 ± 1.1
- promoter activity interaction Z-score [7, 24]: 0.127 ± 0.0073
- promoter activity interaction Z-score [7, 25]: -0.356 ± 0.14
- promoter activity interaction Z-score [7, 26]: -0.296 ± 0.43
- promoter activity interaction Z-score [7, 27]: -0.0729 ± 0.065
- promoter activity interaction Z-score [7, 28]: 1.75 ± 2.6
- promoter activity interaction Z-score [7, 29]: 0.111 ± 0.07
- promoter activity interaction Z-score [7, 30]: 0.782 ± 1.2

— the supplement of paper PMC12282887
